# Tests used:
# [1] = target: ATP-dependent RNA helicase DDX24 (UniProt Q9GZR7); assay: cross-linking mass spectrometry
# [2] = target: Spectrin alpha chain, non-erythrocytic 1 (UniProt Q13813); assay: cross-linking mass spectrometry
# [3] = target: T1, Twinfilin-2 (UniProt Q6IBS0); assay: cross-link between two proteins; cross-linking mass spectrometry
# T1 sequence: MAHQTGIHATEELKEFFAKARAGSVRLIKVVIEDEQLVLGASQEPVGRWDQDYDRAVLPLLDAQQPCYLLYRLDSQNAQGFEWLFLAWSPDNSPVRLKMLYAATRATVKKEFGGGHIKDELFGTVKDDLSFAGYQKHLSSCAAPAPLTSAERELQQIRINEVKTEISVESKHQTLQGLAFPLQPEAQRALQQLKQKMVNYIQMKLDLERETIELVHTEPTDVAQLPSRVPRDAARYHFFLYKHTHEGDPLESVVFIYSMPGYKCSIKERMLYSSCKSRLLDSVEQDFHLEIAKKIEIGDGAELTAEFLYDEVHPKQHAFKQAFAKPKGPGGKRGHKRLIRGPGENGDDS
# [4] = target: Superkiller complex protein 8 (UniProt Q9GZS3); assay: as above
substance,measurement,setting,value
"Large ribosomal subunit protein eL20, Q02543",listed as a hit,[1],yes
"Actin, cytoplasmic 1, P60709",listed as a hit,[2],yes
same,listed as a hit,[3],yes
"RNA polymerase-associated protein CTR9 homolog, Q6PD62",listed as a hit,[4],yes

# — article PMC12350791
